# Measurements taken from PubChem BioAssay (EPA / NIEHS).
# Activity calls are given as the source filed them. The calls were made as follows: active = hit-call score of the fitted dose curve at least 0.9, where 1 is the maximum; inactive = score below 0.9.
# Assay: ATG_CMV_CIS: Attagene CIS-FACTORIAL HepG2 Assay for human CMV (Internal Marker) (AID 2282928);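 also: endpoint acts as a background internal control marker rather than a target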
# Conditions: HepG2 CMV promoter reporter, transcription factor profiling; actives raise or lower the signal
# Protocol: ATG_CIS is a cell-based, multiplexed-readout assay that uses HepG2, a human liver cell line, with measurements taken at 24 hours after chemical dosing in a 24-well plate.ATG_CMV_CIS is one of 52 assay component(s) measured or calculated from the ATG_CIS assay. It is designed to make measurements of mRNA induction, a form of inducible reporter, as detected with fluorescence intensity signals by Reverse transcription polymerase chain reaction (RT-PCR) and Capillary electrophoresis technology.Data from the assay component ATG_CMV_CIS was analyzed into 1 assay endpoint. This assay endpoint, ATG_CMV_CIS, was analyzed with bidirectional fitting relative to DMSO as the negative control and baseline of activity. Using a type of inducible reporter, measures of mRNA for gain or loss-of-signal activity can be used to understand the background control at the transcription factor-level as they relate to the gene . Furthermore, this assay endpoint can be referred to as a secondary readout, because this assay has produced multiple assay endpoints where this one serves a background control function. To generalize the intended target to other relatable targets, this assay endpoint is annotated to the background measurement intended target family, where the subfamily is internal marker.
# Human liver HepG2 cells are transiently transfected with multiple reporter transcription units (MRTUs) in 6-well plates using FuGene 6 reagent (Roche; 3 ml FuGene/1 mg DNA). The MRTU constructs are regulated by a cis-regulating element (promoter). […] A major difference between the CIS and TRANS system is that in CIS activities of endogenous TFs are measured, whereas the TRANS assay evaluates changes in activities of exogenous, chimeric NR-Gal4 proteins. […] At the end of 24 hour incubation, total RNA was isolated using TriZol reagent (Invitrogen). The isolated RNA is then reverse-transcribed using oligo(dT) primer and Mo-MLV reverse transcriptase (Invitrogen) with DNAse I (Ambion) treatment for 30 min. The one-tenth of the produced cDNA was amplified by PCR using Taq DNA polymerase (Invitrogen) and two reporter sequence-specific primers. The PCR products were fluorescently labeled by primer extension with 6-arboxyfluorescein (6-FAM) 5'-labeled reporter sequence-specific primer (2 min at 95 C, 20 s at 68 C and 10 min at 72 C) and these products were digested with 5U of HpaI (New England Biolabs) for 2h at 37 C. The fragments were purified using Qiaquick PCR columns (Qiagen), analyzed on an ABI 3130xL genetic analyzer (Applied Biosystems) with peak positions identified by using a set of X-rhodamine (ROX)-labeled MapMarker1000 molecular weight standards (BioVentures). The raw capillary electrophoresis data was processed using Attagraph software (Attagene).
SMILES,outcome,AC50
O=[N+]([O-])c1cccc(Cl)c1,inactive,
CCOC(=O)CC(C)O (stereo not given),inactive,
C1=CC2C3C=CC(C3)C2C1 (stereo not given),inactive,
CC1=NN(c2ccc(S(=O)(=O)O)cc2)C(=O)C1,inactive,
C1CCCCC1,inactive,
C[C@H]1C[C@@H](O)CC(C)(C)C1,inactive,
C=C(C)[C@@H]1CC=C(C)C(=O)C1,inactive,
CCCCCCCC(=O)OCC(O)CO (stereo not given),inactive,
C=C1CC[C@H](O)C/C1=C/C=C1\CCC[C@]2(C)[C@@H]([C@H](C)/C=C/[C@H](C)C(C)C)CC[C@@H]12,inactive,
C=C(C)C(=O)OCCOCCOCCOC(=O)C(=C)C,inactive,
CCCCCCOC(=O)C(C)C,inactive,
CCC1(c2ccccc2)C(=O)NCNC1=O,inactive,
CC(=O)c1c(C)c([N+](=O)[O-])c(C(C)(C)C)c([N+](=O)[O-])c1C,inactive,
C=CC(=C)CCCC(C)(C)OC(C)=O,inactive,
CCCCOC(=O)CCCCCCCC(=O)OCCCC,inactive,
CSc1c(Cl)c(Cl)c(Cl)c(Cl)c1Cl,,26.3 µM (active)
CCCCCCC(O)CCCCCCCCCCC(=O)O (stereo not given),inactive,
CCNCCO,inactive,
C[C@H](CCC(=O)NCC(=O)O)[C@H]1CC[C@H]2[C@@H]3[C@H](O)C[C@@H]4C[C@H](O)CC[C@]4(C)[C@H]3C[C@H](O)[C@]12C,inactive,
c1ccc(Oc2ccccc2)cc1,inactive,

SMILES,outcome,AC50
C#CC(C)(O)CC(C)C (stereo not given),inactive,
Nc1ccc2c(O)cc(S(=O)(=O)O)cc2c1,inactive,
O=C(O)CCCCCCCCC(=O)O,inactive,
O=C(O)COCC(=O)O,inactive,
OCc1ccc(Cl)cc1Cl,inactive,
C=C(C)CNCC,inactive,
Cc1ccc(C)o1,inactive,
CC(C)=CCCC(C)CCOC=O (stereo not given),inactive,
C1CCOC1,inactive,
COC(=O)c1ccc(C)cc1C1=NC(C)(C(C)C)C(=O)N1 (stereo not given) (tested in a mixture with another compound),inactive,
COc1ccccc1N=Nc1c(S(=O)(=O)O)cc2cc(S(=O)(=O)O)cc(NC(C)=O)c2c1O,inactive,
CCCC1O[C@@H]2C[C@H]3[C@@H]4CCC5=CC(=O)C=C[C@]5(C)[C@H]4[C@@H](O)C[C@]3(C)[C@]2(C(=O)CO)O1 (stereo not given in full),inactive,
CC1(C)O[C@@H]2[C@@H](CO[C@@]3(COS(N)(=O)=O)OC(C)(C)O[C@@H]23)O1,inactive,
Nc1c(Cl)cc(Cl)cc1[N+](=O)[O-],,69.1 µM (active)
CCCCCCCCC=CCCCCCCCC1=NCCN1CCO,,48.2 µM (active)
COc1ccc(CCN2CCC(Nc3nc4ccccc4n3Cc3ccc(F)cc3)CC2)cc1,inactive,
C=CC(=O)OCCCC,inactive,
IC(I)I,inactive,
O=c1[nH]c(=O)c2cn[nH]c2[nH]1,inactive,
Cc1ncc[nH]1,inactive,
